Assay results taken from PubChem BioAssay (Tox21).
“And” between values parts separate entries of the source, which are not always exact repeats. Equal entries are not always repeated. Inconclusive results are not listed. Where a call stands in place of a potency, no number is given. The source made the active and inactive calls. The call rests on the fitted dose curve; in most records, active means well fitted cell-killing curve with a large enough effect in the repeat runs; inconclusive means weak or mixed curves, or effect the other way; inactive means flat fitted curve, though single readings scatter.

Assay: qHTS assay to identify small molecule agonists of the TGF-beta/Smad signaling pathway - cell viability counter screen (AID 1346829); further: nearly all actives have a fitted effect of over 45% in size
Conditions: SBE-bla HEK293T viability, CellTiter-Glo luminescence, 5 h; series mostly up to 76.8 µM
Description: National Center for Advancing Translational Sciences [NCATS]
NIH Chemical Genomics Center [NCGC]
U.S. Environmental Protection Agency [EPA]
National Institutes of Environmental Health Sciences [NIEHS]
National Toxicology Program [NTP]
U.S. Food and Drug Administration [FDA]
Transforming growth factor beta (TGF-beta) superfamily consists of a large number of structurally related dimeric proteins that act as hormones or local mediators in regulating a wide range of biological functions. This superfamily includes TGF-betas themselves, the bone morphogenetic proteins (BMPs) and the activins. These ligands induce oligomerization of serine/threonine receptor kinases and phosphorylate the cytoplasmic signaling molecules of Smad protein family. CellSensor SBE-bla HEK 293T cell line (Life Technologies, Carlsbad, CA), responsive to TGF-beta was used to screen Tox21 10K compound library for identification of agonists/antagonists of the Smad signaling pathway. This cell line contains a beta-lactamase reporter gene under control of the Smad binding element (SBE) stably integrated into HEK 293T cells. Also cytotoxicity of the compounds was tested in parallel by measuring the cell viability using CellTiter-Glo assay system in the same wells.
Tox21 Assay Protocol Summary:
SBE-bla HEK 293T cells were dispensed at 4,000/well in 6 uL of assay medium into black wall/clear-bottom 1536-well plates using a Multidrop Combi (ThermoFisher Scientific, Waltham, MA) dispenser. After the assay plates were incubated at 37 C and 5% CO2 for an overnight, 23 nL of compounds dissolved in DMSO, positive controls or DMSO only was transferred to the assay plate by a Pintool station (Kalypsys, San Diego, CA). The assay plates were incubated at 37 C and 5% CO2 for 5 hr. One uL of LiveBLAzer B/G FRET substrate (Life Technologies) was added using a Flying Reagent Dispenser (FRD, Aurora Discovery, San Diego, CA) and the plates were incubated at room temperature for 2 hr. Fluorescence intensity (405 nm excitation, 460 nm and 530 nm emissions) was measured using an Envision plate reader (PerkinElmer, Shelton, CT). For cytotoxicity read, 4 uL of CellTiter-Glo reagent (Promega Corporation, Madison, WI) was added to each well of the assay plates using FRD. After 30min incubation at room temperature, the luminescence intensity was measured using ViewLux plate reader (PerkinElmer).
Potency means the concentration at half of the fitted maximal effect.

| Structure (SMILES) | Potency |
| --- | --- |
| ClCc1ccccc1Cl | inactive |
| NP(N)(=O)NC(=O)c1ccc(F)cc1 | inactive |
| O=C(CCl)CCl | inactive |
| CCC1(C2=NCCN2)Cc2ccccc2O1 (stereo not given) | inactive |
| C=CCOC(=O)C(C)(C)OC(=O)c1cc(-n2c(=O)cc(C(F)(F)F)n(C)c2=O)ccc1Cl | inactive |
| COCc1cnc(C2=NC(C)(C(C)C)C(=O)N2)c(C(=O)O)c1 (stereo not given) | inactive |
| COP(=O)(OC)OC(Br)C(Cl)(Cl)Br (stereo not given) | inactive |
| N#CC1(N=NC2(C#N)CCCCC2)CCCCC1 | inactive |
| CN1C(=O)CN=C(c2ccccc2)c2cc([N+](=O)[O-])ccc21 | inactive |
| C[C@H](N)[C@H](O)c1ccc(O)c(O)c1 | inactive |
| COC(=O)C1(O)c2ccccc2-c2ccccc21 | inactive |
| CC(C)(C)c1ccc(CCOc2ncnc3ccccc23)cc1 | inactive |
| O=C(NCNC(=O)NC1C(=O)NC(=O)N1CO)NC1C(=O)NC(=O)N1CO (stereo not given) | inactive |
| O=P(OCC(Br)CBr)(OCC(Br)CBr)OCC(Br)CBr (stereo not given) | inactive |
| CCC1(CCC(C)C)C(=O)NC(=O)NC1=O | inactive |
| C[CH2][Hg][S]c1ccccc1C(=O)O | inactive |
| CCCCC1C(=O)NC(=O)N(C2CCCCC2)C1=O (stereo not given) | inactive |
| CCC1(CC)C(=O)NC(=O)NC1=O | inactive |
| CCCCCCCCCCCC[N+](C)(C)CCOc1ccccc1 | 55 µM (active) and 26.8 µM (active) |
| CC(O)CN1CCN(CC(=O)[O-])CCN(CC(=O)[O-])CCN(CC(=O)[O-])CC1.[Gd+3] (stereo not given) | inactive |

| Structure (SMILES) | Potency |
| --- | --- |
| CC(C)C1(C)N=C(c2ncccc2C(=O)O)NC1=O (stereo not given) | inactive |
| Nc1ccccc1C(=O)OCCc1ccccc1 | inactive |
| CCN(C(C)=O)c1cccc(-c2ccnc3c(C#N)cnn23)c1 | inactive |
| COC1=CC(=O)O[C@@H](/C=C/c2ccc3c(c2)OCO3)C1 | inactive |
| O=C(N/N=C/c1ccc([N+](=O)[O-])o1)c1cc([N+](=O)[O-])cc([N+](=O)[O-])c1O | inactive |
| Cc1cccc(C)c1NC1=NCCCS1 | inactive |
| C1CCNCC1 | inactive |
| OC[P+](CO)(CO)CO | inactive |
| NNCCO | inactive |
| CCC[N+](CCC)(CCC)CCC | inactive |
| CC(C)(C)N(NC(=O)c1ccc(Cl)cc1)C(=O)c1ccccc1 | inactive |
| CCC(=O)O[C@@H]1C=C2CCC3C(CCC4(C)C3CC[C@@H]4OC(=O)CC)C2CC1 (stereo not given in full) | inactive |
| CC[N+]1(CCOC(=O)C(O)(c2ccccc2)c2ccccc2)CCCCC1 | inactive |
| Clc1ccc(Cl)c(Cl)c1 | inactive |
| O=S(=O)(Cl)Cl | inactive |
| CN1CC[C@]23c4c5ccc(O)c4O[C@H]2[C@@H](O)C=C[C@H]3[C@H]1C5 | inactive |
| CCOC(=O)c1cncn1C(C)c1ccccc1 (stereo not given) | inactive |
| CC(C)(C)NCC(O)c1ccccc1Cl (stereo not given) | inactive |
| [Cl-].[Cl-].[Hg+2] | 54.7 µM (active) and 54.9 µM (active) |
| O=C1NC(=O)C(=O)C(=O)N1 | inactive |
